PubChem BioAssay
Measured potencies and affinities stand elsewhere. Records with an inconclusive call do not appear. Calls of active or inactive are those of the source.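 How the source made its calls: active means falling signal with fitted half-maximal potency no higher than twice the top valid tested dose; inconclusive means poor fit quality, or flat fit spanning -70% to -30%; inactive means potency over limit, rising signal, or flat fit inside 30%.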

Assay: Cryptococcus neoformans growth inhibition, dose response, Alamar Blue, cherry-picks (AID 686998)
Conditions: 24 h; series mostly up to 35 µM; activity change, negative = inhibition: at the top concentration

Activity change, negative = inhibition, inactive:
COc1cc(C(=O)Oc2ccccc2N)cc(OC)c1OC 12.6%
C[C@@H]1CN([C@@H](C)CO)C(=O)CCCn2nncc2CO[C@@H]1CN(C)Cc1cccc(C(F)(F)F)c1 -1.76%
O=C(CN1CCOCC1)N1CC[C@@H]2[C@@H](CO)Nc3ccc(-c4ccccc4F)cc3[C@@H]21 -6.76%
COc1ccccc1C(=O)Nc1ccc2c(c1)OC[C@H](C)N(C(C)=O)C[C@H](C)[C@H](OC)CN(C)C2=O -3.48%
C[C@@H]1CN([C@@H](C)CO)C(=O)c2cc(NS(=O)(=O)c3ccc(F)cc3)ccc2O[C@@H](C)CCCCO[C@H]1CN(C)S(=O)(=O)c1ccc(F)cc1 5.48%
C[C@@H]1CN([C@H](C)CO)C(=O)c2cccc(NC(=O)Nc3ccccc3)c2O[C@@H]1CN(C)Cc1ccc(Cl)c(Cl)c1 25.2%
C[C@@H]1CN([C@H](C)CO)C(=O)c2c(c3ccccc3n2C)-c2ccccc2CO[C@H]1CN(C)S(=O)(=O)c1ccc(Cl)cc1 44.6%
C[C@@H](NC(=O)C[C@@H]1CC[C@H]2[C@@H](COC[C@@H](O)CN2Cc2cc(F)ccc2F)O1)c1ccccc1 -10.8%
CNC(=O)C[C@H]1CC[C@H]2[C@@H](COc3ccc(NC(=O)Nc4cccc(C#N)c4)cc3C(=O)N2C)O1 9.46%
CCCN1CCCC[C@H]1C(=O)Nc1c(C)cccc1C -22.5%
COc1cccc(S(=O)(=O)Nc2ccc3c(c2)OC[C@H](C)NC[C@@H](C)[C@H](OC)CN(C)C3=O)c1 -30.8%
COc1ccccc1C(=O)Nc1ccc2c(c1)C(=O)N(C)C[C@H](OC)[C@@H](C)CN(CC1CC1)[C@@H](C)CO2 -24.2%
Cc1cccc(-c2ccc([C@@H]3[C@H]4CN(C(=O)c5ccc6c(c5)OCO6)CCCCN4[C@H]3CO)cc2)c1 -47.3%
N#Cc1ccc(-c2ccc3c(c2)[C@H]2[C@H](CCN2C(=O)Cc2ccccc2)[C@@H](CO)N3)cc1 0.57%
C[C@@H]1CCCCO[C@H](CN(C)Cc2ccc3c(c2)OCO3)[C@H](C)CN([C@H](C)CO)C(=O)c2cc(NC(=O)Nc3cccc4ccccc34)ccc2O1 53.9%
CC(C)NC(=O)Nc1ccc2c(c1)C(=O)N([C@@H](C)CO)C[C@H](C)[C@@H](CN(C)Cc1ccc3c(c1)OCO3)OCCCC[C@@H](C)O2 15.8%
CC=Cc1ccc2n(c1=O)C[C@H]1[C@H](CO)[C@@H](C(=O)N3CCc4ccccc4C3)N(C(=O)C3CC3)[C@@H]21 (mixture of isomers) -27.4%
CNC(=O)CN(c1ccc(C)cc1)S(=O)(=O)c1ccccc1 -32.8% [at 38 µM]
C[C@H]1CN([C@@H](C)CO)C(=O)Cc2cc(NC(=O)CCCCCC(=O)Nc3ccccc3N)ccc2O[C@H]1CN(C)Cc1ccc2c(c1)OCO2 24.5%
C[C@@H](NC(=O)C[C@@H]1CC[C@@H]2[C@H](COC[C@H](O)CN2Cc2cc(F)ccc2F)O1)c1ccccc1 -36.1%
CC(C)NC(=O)Nc1ccc2c(c1)CC(=O)N([C@H](C)CO)C[C@H](C)[C@H](CN(C)S(=O)(=O)c1ccc(Cl)cc1)O2 21.2%
C[C@H](CO)N1C[C@H](C)[C@H](CN(C)Cc2ccccc2)Oc2cc(C#Cc3ccccn3)ccc2S1(=O)=O 29.1%
O=C(C1CCOCC1)N1CC[C@@H]2[C@H]1c1cc(Br)ccc1N[C@@H]2CO -15.3%
CC(C)CC#Cc1ccc2c(c1)O[C@@H](CN(C)C(=O)C1CCC1)[C@@H](C)CN([C@H](C)CO)S2(=O)=O -32.7%
Cc1noc(C)c1NC(=O)Nc1ccc2c(c1)C(=O)N(C)[C@@H]1CC[C@H](CC(=O)N[C@H]3CCN(Cc4ccccc4)C3)O[C@@H]1CO2 -7.21%
C[C@@H]1CN([C@@H](C)CO)C(=O)Cc2cc(NC(=O)Nc3cccc4ccccc34)ccc2O[C@@H]1CN(C)S(=O)(=O)c1cccs1 60.9%
Cc1ccccc1CN(C)C[C@H]1OCc2cn(nn2)CCCC(=O)N([C@@H](C)CO)C[C@H]1C 22%
C[C@@H]1CN([C@@H](C)CO)C(=O)c2c(c3ccccc3n2C)-c2ccccc2CO[C@@H]1CN(C)S(=O)(=O)c1ccc(Cl)cc1 34.2%
CO[C@H]1CN(C)C(=O)c2cc(NS(=O)(=O)CC(F)(F)F)ccc2OC[C@@H](C)N(Cc2cccnc2)C[C@@H]1C 25.5%
O=S(=O)(c1ccc(F)cc1)N1C[C@@H]2[C@H](c3ccccc31)[C@@H](CO)N2Cc1ccccc1Cl -31.7%
CCCC#Cc1ccc2c(c1)O[C@H](CN(C)CCC)[C@H](C)CN([C@@H](C)CO)S2(=O)=O -38.2%
